From PubChem BioAssay (Tox21)
Results filed as inconclusive are left out. Active and inactive are the calls of the source. Unless noted, calls come from the whole dose curve; as a rule, active = well fitted curve in the direction sought with a large enough effect in the repeat runs; inconclusive = weak or mixed curves; inactive = no such curve, though single readings can be large; an effect the other way counts as inactive or inconclusive.

Legend:
[1] = qHTS assay for small molecule agonists of the p53 signaling pathway (AID 651631; calls by dose curve; note: nearly all actives have a fitted effect of over 15% in size; note: potency is the fitted concentration of half-maximal effect)
In short: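 HCT-116 cells carrying a stable p53 response element–beta-lactamase reporter were plated, rested 5 h at 37 °C, then exposed to compound in DMSO for 16 h at 37 °C; reporter activity was read as FRET substrate fluorescence after 2 h at room temperature.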

[2] = A CellTox Green Cytotoxicity Assay to monitor cytotoxicity in HEK293 cells - 0 hour (AID 1224869); note: % is set by controls: 0 for no effect and ±100 for the full control effect; nearly all actives have a fitted effect of over 50% in size
In short: (§1)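 Seeding of HEK293 cells together with cytotoxicity dye preceded a 5 h incubation at 37 C/5% CO2. Test compounds in DMSO were then added and fluorescence monitored across 40 h.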

[3] = qHTS RealTime-Glo MT Cell Viability Assay in HepG2 cells - 40 hour (AID 1224870); note: % is set by controls: 0 for no effect and ±100 for the full control effect; nearly all actives have a fitted effect of over 50% in size
In short: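 HepG2 cells mixed with RealTime-Glo MT reagents (NanoLuc plus cell-permeant prosubstrate) were seeded at 600 cells/well, incubated 5 h at 37 C/5% CO2, then pinned with compounds in DMSO; nonlytic luminescence tracked viability during 40 h treatment.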

[4] = A CellTox Green Cytotoxicity Assay to monitor cytotoxicity in HEK293 cells - 40 hour (AID 1224871); note: nearly all actives have a fitted effect of over 45% in size; note: potency is the fitted concentration of half-maximal effect
In short: as §1

[5] = qHTS RealTime-Glo MT Cell Viability Assay in HEK293 cells - 40 hour (AID 1224874); conditions: RealTime-Glo luminescence; max response: hits give low values; note: nearly all actives have a fitted effect of over 50% in size; note: potency is the fitted concentration of half-maximal effect; for max response: % is set by controls: 0 for no effect and ±100 for the full control effect
In short: (§2)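 Tox21 screen in HEK293 using RealTime-Glo MT chemistry, with cells and reagent co-dispensed. Luminescence proportional to viable cell number was captured at intervals during 40 h compound exposure at 37 C.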

[6] = A CellTox Green Cytotoxicity Assay to monitor cytotoxicity in HepG2 cells - 16 hour (AID 1224876); note: % is set by controls: 0 for no effect and ±100 for the full control effect; nearly all actives have a fitted effect of over 45% in size
In short: (§3)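 Nonlytic assay: viable cells exclude the dye, so fluorescence scales with cell death. HepG2 at 600 cells/well, compounds added after 5 h, signal read across 40 h.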

[7] = qHTS RealTime-Glo MT Cell Viability Assay in HEK293 cells - 0 hour (AID 1224880); note: top concentration of the series differs between compounds; % is set by controls: 0 for no effect and ±100 for the full control effect; nearly all actives have a fitted effect of over 45% in size
In short: as §2

[8] = A CellTox Green Cytotoxicity Assay to monitor cytotoxicity in HEK293 cells - 16 hour (AID 1224888); note: % is set by controls: 0 for no effect and ±100 for the full control effect; nearly all actives have a fitted effect of over 35% in size
In short: as §1

[9] = qHTS RealTime-Glo MT Cell Viability Assay in HepG2 cells - 0 hour (AID 1224889); note: % is set by controls: 0 for no effect and ±100 for the full control effect; nearly all actives have a fitted effect of over 50% in size
In short: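 HepG2 cells were seeded at 600 cells/well together with NanoLuc luciferase and a cell-permeant prosubstrate, preincubated 5 h at 37 C/5% CO2, then pin-dosed with compounds in DMSO. Nonlytic luminescence from viable cells was read at each time point.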

[10] = A CellTox Green Cytotoxicity Assay to monitor cytotoxicity in HepG2 cells - 8 hour (AID 1224890); note: % is set by controls: 0 for no effect and ±100 for the full control effect; nearly all actives have a fitted effect of over 45% in size
In short: as §3

[11] = qHTS assay to identify small molecule antagonists of the estrogen receptor alpha (ER-alpha) signaling pathway using the BG1 cell line in the presence of 0.1 nM 17-beta-estradiol - cell viability counter screen (AID 1259241); note: % is set by controls: 0 for no effect and ±100 for the full control effect; nearly all actives have a fitted effect of over 40% in size
In short: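 VM7Luc4E2 cells (endogenous ER-alpha, 4×ERE-luciferase), hormone-starved 5 days in charcoal-stripped FBS, were treated with compounds plus 0.1 nM 17beta-estradiol for 22 hr at 37C; viability read in same wells as CellTiter-Fluor live-cell protease fluorescence.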

[12] = qHTS assay to identify small molecule antagonists of the androgen receptor (AR) signaling pathway using the MDA cell line in the presence of 0.5 nM R1881 - cell viability counter screen (AID 1259242)
In short: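 R1881 at 0.5 nM final stimulated MDA-kb2 cells during 16 hr compound treatment at 37C. Cytotoxicity read: CellTiter-Fluor fluorescence after 30 min.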

[13] = qHTS assay to identify small molecule HDAC inhibitors - cell viability counter screen (AID 1259365)
In short: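 Wild-type HCT-116 cells were seeded at 1,500 per well, incubated overnight at 37 C, then exposed to compounds in DMSO for 2hr. Viability was read by CellTiter-Glo luminescence after 30min at room temperature.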

[14] = target: Estrogen receptor (Homo sapiens) (UniProt P03372); assay: qHTS assay to identify small molecule agonists of the estrogen receptor alpha (ER-alpha) signaling pathway in the presence of an antagonist (AID 1259383; calls by dose curve; note: top concentration of the series differs between compounds; % is set by controls: 0 for no effect and ±100 for the full control effect; nearly all actives have a fitted effect of over 15% in size)
Sequence of Estrogen receptor (Homo sapiens) (P03372 whole entry, looked up): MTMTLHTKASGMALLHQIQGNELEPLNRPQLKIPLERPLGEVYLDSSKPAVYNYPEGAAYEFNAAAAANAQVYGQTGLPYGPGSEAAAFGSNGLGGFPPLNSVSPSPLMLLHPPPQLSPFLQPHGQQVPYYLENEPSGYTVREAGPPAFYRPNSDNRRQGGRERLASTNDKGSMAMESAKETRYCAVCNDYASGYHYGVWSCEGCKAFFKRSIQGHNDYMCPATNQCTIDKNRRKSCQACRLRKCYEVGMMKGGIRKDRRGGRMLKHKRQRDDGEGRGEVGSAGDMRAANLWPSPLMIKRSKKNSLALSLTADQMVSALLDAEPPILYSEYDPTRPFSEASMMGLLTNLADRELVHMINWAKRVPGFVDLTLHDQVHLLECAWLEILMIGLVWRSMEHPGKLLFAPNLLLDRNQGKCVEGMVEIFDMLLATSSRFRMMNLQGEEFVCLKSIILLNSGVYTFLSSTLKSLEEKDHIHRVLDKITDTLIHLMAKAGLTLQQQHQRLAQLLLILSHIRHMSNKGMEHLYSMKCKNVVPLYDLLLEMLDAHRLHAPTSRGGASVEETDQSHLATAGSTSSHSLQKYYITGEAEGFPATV
In short: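 Using VM7Luc4E2 cells seeded 24hr before treatment, antagonist ICI-182,780 (10.0nM final) was added, followed by compounds at 15 concentrations. Plates incubated 22hr; ONE-Glo luminescence quantified reporter activity.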

[15] = target: Voltage-gated inwardly rectifying potassium channel KCNH2 (Homo sapiens) (UniProt Q12809); assay: Human Ether-a-go-go-Related Gene (hERG) channel small molecule antagonists: fluorescence cell-based qHTS assay (AID 1671200); note: nearly all actives have a fitted effect of over 50% in size; note: potency is the fitted concentration of half-maximal effect
Sequence of Voltage-gated inwardly rectifying potassium channel KCNH2 (Homo sapiens) (Q12809 whole entry, looked up): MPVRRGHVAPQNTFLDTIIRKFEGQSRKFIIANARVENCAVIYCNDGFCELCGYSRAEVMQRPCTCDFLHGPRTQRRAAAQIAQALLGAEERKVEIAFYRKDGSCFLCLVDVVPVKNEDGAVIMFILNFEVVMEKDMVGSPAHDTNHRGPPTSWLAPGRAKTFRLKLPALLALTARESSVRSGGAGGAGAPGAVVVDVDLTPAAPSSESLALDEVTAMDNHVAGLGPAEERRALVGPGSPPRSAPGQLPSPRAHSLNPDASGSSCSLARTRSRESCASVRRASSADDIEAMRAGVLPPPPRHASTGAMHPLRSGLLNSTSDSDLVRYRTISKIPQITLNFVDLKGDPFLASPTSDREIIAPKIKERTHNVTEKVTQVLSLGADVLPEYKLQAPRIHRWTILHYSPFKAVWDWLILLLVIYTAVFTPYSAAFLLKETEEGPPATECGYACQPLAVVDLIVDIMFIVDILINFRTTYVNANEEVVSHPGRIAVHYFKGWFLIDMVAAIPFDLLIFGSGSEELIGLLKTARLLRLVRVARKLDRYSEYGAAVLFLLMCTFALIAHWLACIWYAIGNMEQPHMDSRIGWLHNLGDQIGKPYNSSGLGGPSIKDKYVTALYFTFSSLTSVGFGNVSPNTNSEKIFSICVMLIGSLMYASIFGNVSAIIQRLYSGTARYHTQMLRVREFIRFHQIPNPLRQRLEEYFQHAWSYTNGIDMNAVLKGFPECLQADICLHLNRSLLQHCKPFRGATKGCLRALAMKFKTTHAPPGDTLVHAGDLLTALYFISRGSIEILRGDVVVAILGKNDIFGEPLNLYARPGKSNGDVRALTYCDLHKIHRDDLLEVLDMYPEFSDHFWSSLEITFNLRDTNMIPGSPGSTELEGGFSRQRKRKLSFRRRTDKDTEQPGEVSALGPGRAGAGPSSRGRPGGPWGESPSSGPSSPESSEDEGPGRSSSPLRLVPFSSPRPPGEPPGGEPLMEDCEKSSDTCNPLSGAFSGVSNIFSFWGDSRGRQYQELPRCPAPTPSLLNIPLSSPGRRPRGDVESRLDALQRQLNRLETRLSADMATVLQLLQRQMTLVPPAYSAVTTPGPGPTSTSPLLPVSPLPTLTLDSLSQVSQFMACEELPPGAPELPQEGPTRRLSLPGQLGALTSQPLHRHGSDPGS
In short: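 U2OS cells expressing the channel were plated at 1000 cells/well, incubated overnight at 37 C, then loaded with FluxOR II thallium-sensitive dye for 1 h at room temperature in the dark, with a further 10 min at room temperature before stimulation.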

[16] = qHTS assay to identify small molecule agonists of the sonic hedgehog signaling (Shh) pathway - cell viability counter screen (AID 1259366); note: nearly all actives have a fitted effect of over 50% in size; note: potency is the fitted concentration of half-maximal effect
In short: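 NIH/3T3-derived 3T3 Gli1-Luc cells (stable Gli1-responsive firefly luciferase reporter) were seeded, rested 4 hr at 37 C/5% CO2, then exposed to compounds in DMSO for 24 hr; viability was read by CellTiter-Fluor fluorescence in the same wells.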

[17] = qHTS assay to identify small molecule antagonists of the sonic hedgehog signaling (Shh) pathway (AID 1259369; calls by dose curve; note: nearly all actives have a fitted effect of over 45% in size; note: potency is the fitted concentration of half-maximal effect)
In short: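 Conditioned medium drives Shh signalling in 3T3Gli1-Luc cells; compounds in DMSO co-applied, 24hr at 37 C, then luciferase luminescence.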

[18] = target: Cytochrome P450 2C19 (Homo sapiens) (UniProt P33261); assay: Cytochrome P450 Family 2 Subfamily C Member 19 (CYP2C19) small molecule antagonists: luciferase reporter qHTS assay (AID 1671197); note: potency is the fitted concentration of half-maximal effect; nearly all actives have a fitted effect of over 65% in size
Sequence of Cytochrome P450 2C19 (Homo sapiens) (P33261 whole entry, looked up): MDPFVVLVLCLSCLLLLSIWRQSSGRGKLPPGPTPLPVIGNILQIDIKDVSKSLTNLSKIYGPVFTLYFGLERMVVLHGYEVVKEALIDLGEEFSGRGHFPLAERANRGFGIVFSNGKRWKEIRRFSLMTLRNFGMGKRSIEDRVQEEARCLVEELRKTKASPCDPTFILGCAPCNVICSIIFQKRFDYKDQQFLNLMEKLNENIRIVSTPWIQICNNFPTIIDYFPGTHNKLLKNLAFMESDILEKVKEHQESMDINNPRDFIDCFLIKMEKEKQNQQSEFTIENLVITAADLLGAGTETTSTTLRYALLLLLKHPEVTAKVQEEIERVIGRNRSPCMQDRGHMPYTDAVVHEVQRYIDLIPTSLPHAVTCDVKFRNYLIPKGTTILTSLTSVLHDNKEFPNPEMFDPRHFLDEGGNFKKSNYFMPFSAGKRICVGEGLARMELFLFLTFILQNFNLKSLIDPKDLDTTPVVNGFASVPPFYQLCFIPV
In short: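 Enzyme-substrate mix with proluciferin substrate (P450-Glo CYP2C19 system) preincubated with compounds 10 min at room temperature; NADPH regeneration solution added, 37C for 1 h; detection reagent stops reaction, luminescence read after 20 min. Ketoconazole positive control.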

[19] = qHTS assay to identify small molecule agonists of the estrogen receptor alpha (ER-alpha) signaling pathway in the presence of an antagonist - cell viability counter screen (AID 1259386);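 note: series mostly up to about 92 µM; cells exposed to compounds for 22 h at 37 °C before the viability read; % is set by controls: 0 for no effect and ±100 for the full control effect; nearly all actives have a fitted effect of over 30% in size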
In short: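 ICI-182,780 at 10.0nM final accompanies the compound titration (15 concentrations, 22hr, 37C) on VM7Luc4E2 cells. The CellTiter-Fluor fluorescence readout runs in the same wells as the luciferase assay.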

[20] = qHTS assay to identify small molecule antagonists of the TGF-beta/Smad signaling pathway - cell viability counter screen (AID 1346824)
In short: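 SBE-bla HEK 293T cells were plated overnight at 37 C, then given compounds in DMSO plus TGF-beta1 (added as 0.25 ng/mL solution) for 5 hr. After the bla read, CellTiter-Glo was added to the same wells and luminescence read after 30 min at room temperature.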

Nc1ccc(Cl)cc1[N+](=O)[O-]
inactive: Potency [1]

N#Cc1cc([N+](=O)[O-])ccc1N
inactive: Potency [2] | Potency [3] | Potency [4] | max response [5] -6.49% | Potency [6] | outcome [7] | Potency [8] | Potency [9] | Potency [10] | Potency [11] | Potency [12] | outcome [13] | outcome [14] | Potency [15]

CC1COC(Cn2cncn2)(c2ccc(Oc3ccc(Cl)cc3)cc2Cl)O1 (stereo unspecified)
inactive: Potency [2] | Potency [6] | outcome [7] | Potency [8] | Potency [10] | Potency [11] | outcome [13] | Potency [16] | outcome [14]
active: Potency [4] 49 µM | Potency [5] 17.4 µM | Potency [17] 3.44 µM | Potency [18] 0.0502 µM | Potency [15] 21.9 µM

ClC(Cl)=C(c1ccc(Cl)cc1)c1ccccc1Cl
inactive: Potency [2] | Potency [3] | Potency [6] | outcome [7] | Potency [8] | Potency [9] | Potency [10] | Potency [11] | Potency [12] | outcome [13] | Potency [16] | Potency [17] | outcome [14] | Potency [19] | Potency [20]
active: Potency [18] 6.33 µM | Potency [15] 21.9 µM

Cc1c(N)cccc1[N+](=O)[O-]
inactive: Potency [1]

Cc1cc(C(C)(C)c2ccc(O)c(C)c2)ccc1O
active: Potency [1] 13 µM | Potency [5] 20.8 µM | Potency [16] 58.2 µM | Potency [17] 16.4 µM | Potency [18] 2.14 µM
inactive: Potency [2] | Potency [3] | Potency [6] | outcome [7] | Potency [9] | Potency [10] | Potency [11] | outcome [13] | Potency [20]
